Measured values: PubChem BioAssay AID1963315 (National Center for Advancing Translational Sciences (NCATS), 2024)
Results filed as inconclusive are left out. Values without a mark were called inactive. Activity calls are given as the source filed them. The call rests on the fitted dose curve.

biological target: Tyrosine-protein kinase ABL1 (Homo sapiens) (UniProt P00519); test: ABL1 kinase (ABL1-N-HiBiT) SDR gain of signal screen; settings: Purified ABL1-N-HiBiT enzyme, Nano-Glo HiBiT luminescence, 30 min compound incubation; series mostly up to 32.9 µM; activity change, gain of signal: at the top concentration
Method in brief: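 Gain-of-signal luminescence after Nano-Glo HiBiT detection (10 min, room temperature) measures compound binding to 10 nM ABL1-N-HiBiT, which had been incubated 30 min with compound at room temperature, light-protected, without ATP.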

Chain of Tyrosine-protein kinase ABL1 (Homo sapiens) (P00519 whole entry, looked up): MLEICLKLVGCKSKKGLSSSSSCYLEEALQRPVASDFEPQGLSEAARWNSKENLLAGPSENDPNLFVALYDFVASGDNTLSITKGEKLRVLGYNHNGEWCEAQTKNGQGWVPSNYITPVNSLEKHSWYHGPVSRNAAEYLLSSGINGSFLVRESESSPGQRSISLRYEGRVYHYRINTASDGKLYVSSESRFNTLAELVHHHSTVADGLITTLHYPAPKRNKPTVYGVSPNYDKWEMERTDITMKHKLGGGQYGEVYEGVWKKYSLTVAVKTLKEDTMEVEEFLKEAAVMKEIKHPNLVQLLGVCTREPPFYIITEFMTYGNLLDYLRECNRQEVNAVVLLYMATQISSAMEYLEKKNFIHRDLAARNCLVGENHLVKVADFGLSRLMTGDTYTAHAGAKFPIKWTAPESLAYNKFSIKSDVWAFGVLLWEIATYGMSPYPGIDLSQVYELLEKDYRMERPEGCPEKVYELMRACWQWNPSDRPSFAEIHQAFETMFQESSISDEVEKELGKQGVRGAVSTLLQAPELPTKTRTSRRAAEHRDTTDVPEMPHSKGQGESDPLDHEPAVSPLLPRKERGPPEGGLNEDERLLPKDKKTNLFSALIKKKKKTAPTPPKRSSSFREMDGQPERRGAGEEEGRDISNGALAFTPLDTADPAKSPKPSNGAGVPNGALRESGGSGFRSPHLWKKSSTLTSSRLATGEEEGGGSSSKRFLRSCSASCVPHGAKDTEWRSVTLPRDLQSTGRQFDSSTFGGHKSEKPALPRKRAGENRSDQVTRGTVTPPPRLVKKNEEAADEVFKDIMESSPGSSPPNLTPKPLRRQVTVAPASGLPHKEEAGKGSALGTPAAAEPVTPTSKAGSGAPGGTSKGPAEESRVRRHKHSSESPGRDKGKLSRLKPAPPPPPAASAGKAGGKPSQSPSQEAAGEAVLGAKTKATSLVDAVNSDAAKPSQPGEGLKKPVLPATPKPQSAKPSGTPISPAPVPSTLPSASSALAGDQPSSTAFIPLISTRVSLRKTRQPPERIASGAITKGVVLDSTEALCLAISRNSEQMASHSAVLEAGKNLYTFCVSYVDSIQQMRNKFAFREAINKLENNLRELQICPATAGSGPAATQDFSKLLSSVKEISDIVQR

Row | SMILES | activity change, gain of signal | Potency
1 | C=CC(=O)Nc1cccc(Oc2nc(Nc3ccc(N4CCN(C)CC4)cc3OC)ncc2Cl)c1 | 10.9% | 
2 | Cc1ccccc1-n1c([C@H](C)Nc2nc(N)nc3nc[nH]c23)nc2cccc(C)c2c1=O | -2.2% | 
3 | O=C(Nc1cc(C(F)(F)F)ccc1N1CCCCC1)c1ccncc1 | -5.06% | 
4 | Nc1nc(Nc2ccc(S(N)(=O)=O)cc2)n(C(=S)Nc2c(F)cccc2F)n1 |  | 0.248 µM (active)
5 | O=C(O)C1(Cc2cccc(Nc3nccs3)n2)CCC(Oc2cccc(Cl)c2F)CC1 (configuration not stated) |  | 0.114 µM (active)
6 | c1cc(-c2cc(C3CCNCC3)[nH]n2)ccn1 | -33.3% [at 16.4 µM] | 
7 | O=C(c1cccc(Cl)c1F)N1CCN(Cc2cccc(Nc3nccs3)n2)CC1 |  | 3.93 µM (active)
8 | O=S(=O)(/N=C/c1c(O)ccc2ccccc12)c1cccs1 | 1.83% | 
9 | O=c1cc(N2CCOCC2)nc2c3ccccc3ccn12 |  | 8.55 µM (active)
10 | COC(=O)Nc1ccc(-c2nc(N3CCOCC3)c3cnn(C4CCN(C(=O)OC)CC4)c3n2)cc1 | 1.9% | 
11 | Cc1cccc(C)c1-n1c(=O)c2cnc(Nc3ccc(N4CCN(C)CC4)cc3)nc2n2c3ccccc3nc12 |  | 0.0555 µM (active)
12 | CCCCCCCCCCCCc1ccc(S(=O)(=O)Nc2nncs2)cc1 | 9.18% | 
13 | Cc1[nH]c2ccccc2c1C1=C(NCCc2ccc(F)cc2)C(=O)N(C)C1=O | -9.98% | 
14 | O=C1C(c2c(O)[nH]c3ccccc23)=Nc2ccccc21 | -1.14% | 
15 | Cc1cccc(/C=N/Nc2cc(N3CCOCC3)nc(OCCc3ccccn3)n2)c1 | 5.57% [at 26.3 µM] | 
16 | N#Cc1cccc(-c2c[nH]c3ncnc(N4CCOCC4)c23)c1 |  | 10.2 µM (active)
17 | C#Cc1cccc(Nc2ncnc3cc4c(cc23)OCCOCCOCCO4)c1 |  | 5.88 µM (active)
18 | COc1cc(N2CCOCC2)ccc1Nc1ncc(Cl)c(Nc2ccccc2NS(C)(=O)=O)n1 |  | 5.4 µM (active)
19 | FC(F)(F)c1ccc(/C=C/c2nc(COc3ccc(CCCCn4ccnn4)cc3)co2)cc1 | -2.47% | 
20 | N#Cc1ccc2ncnc(NCCc3ccccc3)c2c1 | 5.52% | 
21 | C=CC(=O)N1CCC[C@@H](n2nc(-c3cccc(C(=O)Nc4ccc(C(C)C)c(C)c4)c3)c3c(N)ncnc32)C1 |  | 4.41 µM (active)
22 | Cn1cc(-c2cc3c(N4CCN(c5ncc([C@@](C)(N)c6ccc(F)cc6)cn5)CC4)ncnn3c2)cn1 |  | 2.48 µM (active)
